Counter-ions that a name gives are not always drawn.
tested on: Pseudogymnoascus destructans 20631-21; assay: growth activity index (DuctApe, 0 = no growth, 9 = maximal growth) (index 0-9); higher = more fungal growth (less inhibition), active = 0 or less; extreme values may be limits of the assay; settings: concentration level (1-4, increasing; Biolog proprietary): 3; temperature: 13 °C; YPD
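Further: biolog Phenotype Microarray plates PM21–25, OD595 followed daily over 11 days, growth curves converted to index, mean of two independent experiments.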

**Q.** With `O=C(O)CN(CCN(CC(=O)O)CC(=O)O)CC(=O)O` (Biolog plate: PM21) as the compound, how does the growth activity index read?
**A.** 5 (inactive)

**Q.** How did the growth activity index turn out when `O=c1[nH]c(=O)n([C@H]2C[C@H](O)[C@@H](CO)O2)cc1F` [Fluorodeoxyuridine] (Biolog plate: PM25) was run?
**A.** 4.33 (inactive)

**Q.** With `[Cl-].[Li+]` [Lithium chloride] (Biolog plate: PM22) as the compound, how does the growth activity index read?
**A.** 0 (active)

**Q.** Which growth activity index does the source give for `[Na+].[O]=[V](=[O])[O-]` [Sodium metavanadate] (Biolog plate: PM22) here?
**A.** 5 (inactive)

**Q.** For `O=C(O)CC(O)C(=O)O` (configuration not stated) [Malic acid] (Biolog plate: PM25), which growth activity index is on record?
**A.** 2.67 (inactive)

**Q.** Which growth activity index does the source give for `c1ccc(-c2ccccn2)nc1` [2,2`-Dipyridyl] (Biolog plate: PM21) here?
**A.** 5.25 (inactive)

**Q.** For `O=C(O)C(O)C(O)C(=O)O` (configuration not stated) [Tartaric acid] (Biolog plate: PM25), which growth activity index is on record?
**A.** 4.33 (inactive)

**Q.** `COc1cc(/C=C/C(=O)O)ccc1O` [Ferulic acid] (Biolog plate: PM25) was tested. Which growth activity index did it give?
**A.** 0 (active)

**Q.** For `CCCCCCCCCCCC[N+](C)(C)C` [Dodecyltrimethyl ammonium bromide] (Biolog plate: PM21), which growth activity index is on record?
**A.** 0 (active)

**Q.** With `NNC(=O)c1ccncc1` [Isoniazid] (Biolog plate: PM24) as the compound, how does the growth activity index read?
**A.** 4 (inactive)

same assay, conditions: concentration level (1-4, increasing; Biolog proprietary): 4; temperature: 13 °C; YPD

**Q.** How did the growth activity index turn out when `O=C(O)/C=C/c1ccccc1` [Cinnamic acid] (Biolog plate: PM25) was run?
**A.** 5 (inactive)

**Q.** For `Cn1c(=O)c2c(ncn2C)n(C)c1=O` [Caffeine] (Biolog plate: PM22), which growth activity index is on record?
**A.** 0 (active)

**Q.** Which growth activity index does the source give for `[I-].[K+]` [Potassium iodide] (Biolog plate: PM22) here?
**A.** 0 (active)

**Q.** Which growth activity index does the source give for `O=c1cn[nH]c(=O)[nH]1` [6-Azauracil] (Biolog plate: PM24) here?
**A.** 2.67 (inactive)

**Q.** Which growth activity index does the source give for `CC(CN1c2ccccc2Sc2ccccc21)N(C)C` (configuration not stated) [Promethazine] (Biolog plate: PM21) here?
**A.** 6 (inactive)

**Q.** With `O=C([O-])c1ccccc1O.[Na+]` [Sodium Salicylate] (Biolog plate: PM25) as the compound, how does the growth activity index read?
**A.** 4 (inactive)

**Q.** Which growth activity index does the source give for `CN1CCN(CCCN2c3ccccc3Sc3ccc(C(F)(F)F)cc32)CC1` [Trifluoperazine] (Biolog plate: PM21) here?
**A.** 6.25 (inactive)

**Q.** For `NC(CO)C(=O)NO` (racemic) [DL-Serine hydroxamate] (Biolog plate: PM22), which growth activity index is on record?
**A.** 0 (active)

**Q.** `NC(N)=NCCC[C@H](N)C(=O)NO` [L-Arginine hydroxamate] (Biolog plate: PM22) was tested. Which growth activity index did it give?
**A.** 0.667 (inactive)

**Q.** How did the growth activity index turn out when `NC(N)=O` [Urea hydrogen peroxide] (Biolog plate: PM22) was run?
**A.** 4.33 (inactive)

**Q.** Which growth activity index does the source give for `CCCCCCCCCCCC[N+](C)(C)CCOc1ccccc1` [Domiphen bromide] (Biolog plate: PM21) here?
**A.** 0 (active)

**Q.** With `C[C@@H]1[C@H](O)[C@@H](C)/C=C/C=C/C=C/C=C/C=C/C=C/C=C/[C@H](O[C@@H]2O[C@H](C)[C@@H](O)[C@H](N)[C@@H]2O)C[C@@H]2O[C@](O)(C[C@@H](O)C[C@@H](O)[C@H](O)CC[C@@H](O)C[C@@H](O)CC(=O)O[C@H]1C)C[C@H](O)[C@H]2C(=O)O` [Amphotericin B] (Biolog plate: PM24) as the compound, how does the growth activity index read?
**A.** 0 (active)

**Q.** For `OB(O)O` [Boric acid] (Biolog plate: PM22), which growth activity index is on record?
**A.** 0 (active)

**Q.** Which growth activity index does the source give for `[Cl][Pd][Cl]` [Palladium(II) Chloride] (Biolog plate: PM25) here?
**A.** 5 (inactive)

**Q.** With `N=C(N)c1ccc(OCCCCCOc2ccc(C(=N)N)cc2)cc1` [Pentamidine Isethionate] (Biolog plate: PM24) as the compound, how does the growth activity index read?
**A.** 8 (inactive)

**Q.** With `NC(=O)NO` [Hydroxyurea] (Biolog plate: PM25) as the compound, how does the growth activity index read?
**A.** 0 (active)

**Q.** For `Nc1c2ccccc2nc2ccccc12` [9-Aminoacridine] (Biolog plate: PM24), which growth activity index is on record?
**A.** 9 (inactive)

**Q.** With `Cc1cc(N)c2ccccc2[n+]1CCCCCCCCCC[n+]1c(C)cc(N)c2ccccc21` [Dequalinium chloride] (Biolog plate: PM23) as the compound, how does the growth activity index read?
**A.** 1 (inactive)

**Q.** `NCC(=O)O` [Glycine hydrochloride] (Biolog plate: PM23) was tested. Which growth activity index did it give?
**A.** 2 (inactive)

**Q.** How did the growth activity index turn out when `[F-].[Na+]` [Sodium Fluoride] (Biolog plate: PM24) was run?
**A.** 4.67 (inactive)

**Q.** Which growth activity index does the source give for `[Cl][Cu][Cl]` [Cupric chloride] (Biolog plate: PM23) here?
**A.** 6 (inactive)

**Q.** How did the growth activity index turn out when `COc1ccc2cc3[n+](cc2c1OC)CCc1cc2c(cc1-3)OCO2` [Berberine Chloride] (Biolog plate: PM24) was run?
**A.** 0.667 (inactive)

From the supplement of paper PMC6124720
